The record followed here is PubChem BioAssay.

Experiment [1] deals with Wnt5a (protein binding on small-molecule microarray). The experiment is described as follows: Wnt5a binders on small-molecule microarray, primary screen, biophysical, 635/667 nm fluorescence (AID 1142).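 Note: fluorescence read at 667 nm with signal to noise per printed feature.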 Conditions: 635 nm fluorescence, higher = more signal.
Experiment [2] is described as follows: cell viability in Huh7 cells, primary screen, cytotoxicity control for HCV replication inhibitor project, CellTiter-Glo luminescence, basal, 48 h (AID 1143).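 Note: Huh7 hepatoma cells carrying a hepatitis C replication reporter with no stimulus; test concentration not given here.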 The note with it: Huh7 HCV replicon, higher = more signal, called active from +8 up or from −8 down. Background: In ATP-based viability assays light output follows the ATP content of the culture.
Experiment [3] is described as follows: P. aeruginosa biofilm formation inhibitors, primary screen, PAO1 strain, BacTiter-Glo luminescence, LB-PBS (AID 1144). Conditions: 12 h, higher = more signal.
A short description of experiment [4]: CREB reporter modulators without forskolin, primary screen, cell-based, PC12, CRE-LacZ reporter, unstimulated (AID 1145). The note with it: no forskolin, luminescence, 4.5 h, higher = more signal, called active from +8 up or from −8 down.
Experiment [5] is described as follows: CREB reporter modulators under forskolin, primary screen, cell-based, PC12, CRE-LacZ reporter, forskolin-stimulated (AID 1146).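 Note: PC12 cells with 6xCRE LacZ reporter stimulated by forskolin 10 µM; beta-galactosidase reporter signal reflecting CREB driven transcription.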 The note with it: luminescence, 4.5 h, higher = more signal, called active from +8 up or from −8 down.
For experiment [6], the target named is Streptavidin (Streptomyces avidinii) (UniProt P22629). The experiment in a line: streptavidin binders on small-molecule microarray, primary screen, artefact control for SMM compound annotation, biophysical, 635/667 nm fluorescence (AID 1147).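 Note: signal reflects streptavidin binding to arrayed compounds as a control protein.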 The note with it: streptavidin binding, higher = more signal.
Chain of Streptavidin (Streptomyces avidinii) (P22629 whole entry, looked up): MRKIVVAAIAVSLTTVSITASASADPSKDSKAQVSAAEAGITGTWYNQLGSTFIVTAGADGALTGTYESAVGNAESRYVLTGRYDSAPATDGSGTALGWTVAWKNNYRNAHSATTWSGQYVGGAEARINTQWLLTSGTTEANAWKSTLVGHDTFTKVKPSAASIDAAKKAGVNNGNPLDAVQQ
The nature of experiment [7]: small-molecule binders of probe aInhba, primary screen, biochemical, small-molecule microarray, 635/667 nm fluorescence (AID 1148).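 Note: score merges 667nm spot fluorescence with signal-to-noise for antibody binding to printed compounds.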 The note with it: higher = more signal.
Experiment [8] addresses Torsin-1A (Homo sapiens) (UniProt O14656). The experiment in a line: torsin A binders from cell lysate, primary screen, small-molecule microarray, wild-type, 635/667 nm (AID 1149). The note with it: COS7 hTOR1A-WT lysate, 635 nm fluorescence, higher = more signal.
For experiment [9] the target is unchanged. The experiment is described as follows: small-molecule binders of mutant TOR1A in lysate, primary screen, cell lysate, small-molecule microarray, COS7 lysate, 635/667 nm fluorescence (AID 1150).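 Note: score pools 667 nm emission and signal to noise measuring lysate protein binding.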 Conditions: COS7 hTOR1A mutant lysate, 635 nm fluorescence, higher = more signal.
Experiment [10] has as its system Sonic hedgehog protein (Shh). The experiment in a line: small-molecule binders of Shh protein, primary screen, biochemical, small-molecule microarray, 635/667 nm fluorescence (AID 1151).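 Note: Shh protein binding to compounds spotted on small-molecule microarray slides; score combines spot fluorescence intensity with signal-to-noise across triplicate slides.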 The note with it: small-molecule microarray binding, 635 nm fluorescence; higher = more signal.
Experiment [11] can be described thus: E. coli DRC41 culture turbidity changes, primary screen, E. coli filamentation inducer project, strain DRC41, OD650, 48 h (AID 1152).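 Note: E. coli MC1000 strain DRC41 lacking acrAB efflux pump and sulA.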 The note with it: E. coli DRC41 (acrAB sulA), higher = more signal, called active from +8 up or from −8 down.
Experiment [12] can be described thus: small-molecule binders of probe aLefty1, primary screen, biochemical, small-molecule microarray, 635/667 nm fluorescence (AID 1153).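 Note: score merges spot fluorescence with signal-to-noise ratio from the scanned slide images.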 The note with it: higher = more signal.
Experiment [13] can be described thus: PSAC antagonists in infected red cells, primary screen, cell-based, P. falciparum Indochina, OD700, 1 h (AID 1154). Conditions: P. falciparum Indochina infected RBC osmotic lysis, higher = more signal, called active from +8 up or from −8 down.
The nature of experiment [14]: PSAC antagonists in infected red cells, primary screen, cell-based, P. falciparum Indochina, OD700, 2 h (AID 1155).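 Note: lysis reports solute entry through the parasite surface anion channel PSAC; channel blockers reduce lysis of infected cells.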 Conditions: P. falciparum Indochina infected erythrocytes, osmotic lysis OD700; higher = more signal, called active from +8 up or from −8 down.
A short description of experiment [15]: osmotic lysis modulators in infected erythrocytes, primary screen, PSAC antagonist project, cell-based, P. falciparum Indochina, OD700, 3 h (AID 1156). Conditions: higher = more signal, called active from +8 up or from −8 down.
The nature of experiment [16]: PSAC antagonists in infected red cells, primary screen, cell-based, P. falciparum Indochina, OD700, 18 h (AID 1157). Conditions: P. falciparum Indochina infected erythrocytes, osmotic lysis OD700, 18 h; higher = more signal, called active from +8 up or from −8 down.
The nature of experiment [17]: modulators of S6 phosphorylation in cells, primary screen, cell-based, A549, cytoblot, luminescence, serum-stimulated (AID 1158).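 Note: serum-stimulated A549 lung adenocarcinoma cells; signal is phosphorylated S6 detected by cytoblot immunostaining with HRP secondary.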 The note with it: A549 phospho-S6 cytoblot, 5 h, higher = more signal.
The target of experiment [18] is NADPH oxidase 2 (Homo sapiens) (UniProt P04839). The experiment in a line: NOX2-dependent H2O2 signal modulators, primary screen, NOX inhibitor project, cell-based, HEK293-NOX2, PMA-stimulated, Amplex Red fluorescence (AID 1159). Note: test concentration not given here. The note with it: 45 min, higher = more signal, called active from +8 up or from −8 down.
Chain of NADPH oxidase 2 (Homo sapiens) (P04839 whole entry, looked up): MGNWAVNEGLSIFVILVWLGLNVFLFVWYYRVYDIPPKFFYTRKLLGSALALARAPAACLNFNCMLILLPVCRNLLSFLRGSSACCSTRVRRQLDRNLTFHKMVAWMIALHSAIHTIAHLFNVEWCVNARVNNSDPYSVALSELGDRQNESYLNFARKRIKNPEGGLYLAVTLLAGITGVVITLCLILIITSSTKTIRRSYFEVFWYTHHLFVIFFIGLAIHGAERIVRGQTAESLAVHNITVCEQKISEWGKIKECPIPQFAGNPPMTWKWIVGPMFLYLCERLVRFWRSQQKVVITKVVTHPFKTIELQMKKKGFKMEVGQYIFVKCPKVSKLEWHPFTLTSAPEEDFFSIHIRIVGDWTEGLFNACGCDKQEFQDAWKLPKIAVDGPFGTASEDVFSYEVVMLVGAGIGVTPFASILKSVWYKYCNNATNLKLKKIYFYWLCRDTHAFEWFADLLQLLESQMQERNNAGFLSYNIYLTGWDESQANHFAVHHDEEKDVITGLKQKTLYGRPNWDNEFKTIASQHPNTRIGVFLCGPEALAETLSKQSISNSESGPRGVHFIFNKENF
Experiment [19] concerns the target NADPH oxidase 4 (Homo sapiens) (UniProt Q9NPH5). The experiment is described as follows: NOX4-dependent H2O2 signal modulators, primary screen, NOX inhibitor project, cell-based, HEK293-NOX4, tetracycline-induced, Amplex Red fluorescence (AID 1160). Conditions: 45 min, higher = more signal, called active from +8 up or from −8 down.
The target of experiment [20] is NADPH oxidase 5 (Homo sapiens) (UniProt Q96PH1). The experiment is described as follows: NOX5-dependent H2O2 signal modulators, primary screen, NOX inhibitor project, cell-based, HEK293-NOX5, Amplex Red fluorescence (AID 1161). Conditions: HEK293-NOX5, ionomycin, 45 min, higher = more signal.
Chain of NADPH oxidase 5 (Homo sapiens) (Q96PH1 whole entry, looked up): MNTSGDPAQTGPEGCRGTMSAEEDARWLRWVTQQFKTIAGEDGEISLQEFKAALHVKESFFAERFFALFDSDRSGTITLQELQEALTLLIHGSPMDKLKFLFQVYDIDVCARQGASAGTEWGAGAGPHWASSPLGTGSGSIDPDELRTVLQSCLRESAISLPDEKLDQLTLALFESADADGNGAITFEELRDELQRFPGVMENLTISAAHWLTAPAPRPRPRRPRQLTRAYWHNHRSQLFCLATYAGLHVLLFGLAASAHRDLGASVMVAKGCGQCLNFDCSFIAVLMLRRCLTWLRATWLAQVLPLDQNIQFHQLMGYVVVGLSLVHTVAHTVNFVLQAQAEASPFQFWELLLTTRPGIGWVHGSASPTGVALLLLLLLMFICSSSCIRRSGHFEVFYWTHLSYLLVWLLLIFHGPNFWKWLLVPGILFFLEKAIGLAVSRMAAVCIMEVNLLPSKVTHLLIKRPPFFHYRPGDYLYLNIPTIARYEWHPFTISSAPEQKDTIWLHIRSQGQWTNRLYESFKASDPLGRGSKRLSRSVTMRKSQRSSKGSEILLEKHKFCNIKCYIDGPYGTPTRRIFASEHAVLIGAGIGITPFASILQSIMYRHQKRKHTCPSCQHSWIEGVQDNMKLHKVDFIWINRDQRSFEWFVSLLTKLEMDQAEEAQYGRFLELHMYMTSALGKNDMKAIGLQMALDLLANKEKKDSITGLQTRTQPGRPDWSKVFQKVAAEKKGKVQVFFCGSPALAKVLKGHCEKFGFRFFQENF

The structures appear in SMILES notation. Calls of active or inactive are those of the source. Unless noted, the rule behind the calls is not given here.

Chain of NADPH oxidase 4 (Homo sapiens) (Q9NPH5 whole entry, looked up): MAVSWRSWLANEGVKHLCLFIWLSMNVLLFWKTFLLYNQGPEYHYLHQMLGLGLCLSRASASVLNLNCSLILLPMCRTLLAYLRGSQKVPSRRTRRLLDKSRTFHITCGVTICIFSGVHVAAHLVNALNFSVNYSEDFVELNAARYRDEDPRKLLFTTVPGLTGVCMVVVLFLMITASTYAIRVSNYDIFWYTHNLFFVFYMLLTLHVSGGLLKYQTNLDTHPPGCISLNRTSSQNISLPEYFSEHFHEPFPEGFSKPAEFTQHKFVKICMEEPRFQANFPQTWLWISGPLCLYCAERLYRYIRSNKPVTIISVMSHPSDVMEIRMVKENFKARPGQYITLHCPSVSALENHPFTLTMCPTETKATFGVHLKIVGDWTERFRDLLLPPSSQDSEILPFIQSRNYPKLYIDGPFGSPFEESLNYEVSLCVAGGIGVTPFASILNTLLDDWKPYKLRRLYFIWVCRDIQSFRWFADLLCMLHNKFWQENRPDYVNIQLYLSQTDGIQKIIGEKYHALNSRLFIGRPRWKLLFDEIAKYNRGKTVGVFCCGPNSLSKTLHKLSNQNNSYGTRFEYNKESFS
Chain of Torsin-1A (Homo sapiens) (O14656 whole entry, looked up): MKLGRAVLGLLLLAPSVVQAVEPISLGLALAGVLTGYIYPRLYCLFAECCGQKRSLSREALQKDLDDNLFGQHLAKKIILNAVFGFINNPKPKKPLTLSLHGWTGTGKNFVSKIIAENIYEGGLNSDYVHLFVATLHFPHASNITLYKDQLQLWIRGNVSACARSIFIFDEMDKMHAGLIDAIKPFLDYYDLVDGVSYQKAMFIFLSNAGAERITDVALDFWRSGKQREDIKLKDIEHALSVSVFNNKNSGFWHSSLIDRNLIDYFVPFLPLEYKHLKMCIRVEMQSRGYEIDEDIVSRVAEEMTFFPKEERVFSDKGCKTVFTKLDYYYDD

Turning to `CCOC(=O)[C@H](Cc1ccccc1)NC(=O)CCC1CC(OC(=O)NCc2cccc3ccccc23)CC2(CCCC(COC(=O)NCCc3ccc(Cl)cc3)O2)O1` (stereo not given in full), the composite z-score in [1] was 0.0449; in experiment [6] it was 0.998; in [7] it was -0.223; with Torsin-1A (Homo sapiens) [8] it was -0.162; with Torsin-1A (Homo sapiens) [9] it was 0.244; in [10] it was 0.932. In experiment [12], the composite z-score was determined as 0.539. For the same compound, the z-score in [2] was -2.69 (inactive); in experiment [3] it was -1.39 (inactive); in [4], 0.563 (inactive); in experiment [5] it was 0.0305 (inactive); in experiment [11], -1.37 (inactive); in experiment [13] it was 7.28 (inactive). The z-score was 0.618 (inactive) in [14]; -0.552 (inactive) in experiment [15]; -0.687 (inactive) in experiment [16]; 0.335 in experiment [17]; 0.694 (inactive) in experiment [18]; 0.92 (inactive) in experiment [19]. The compound also gave a z-score in [20] of 0.986.
`CCOC(=O)[C@H](Cc1ccccc1)NC(=O)CCC1CC(OC(=O)NCc2cccc3ccccc23)CC2(CCCC(COC(=O)NCC3CCCCC3)O2)O1` (stereo not given in full): the composite z-score in experiment [1] is 0.297; in [6], 0.307; in experiment [7], 0.0155; with Torsin-1A (Homo sapiens) [8], 0.156; with Torsin-1A (Homo sapiens) [9], 0.224; in [10], 0.955. Besides, the composite z-score in [12] was -0.0662. Besides, the z-score was -0.213 (inactive) in experiment [2]; -0.441 (inactive) in experiment [3]; -0.343 (inactive) in experiment [4]; 0.895 (inactive) in experiment [5]; 0.0278 (inactive) in [11]; 1.78 (inactive) in [13]. In addition, the z-score in experiment [14] is -0.393 (inactive); in experiment [15] it was -1.94 (inactive); in experiment [16] it was -0.611 (inactive); in [17] it was -0.154; in experiment [18], 0.746 (inactive); in experiment [19], 0.745 (inactive). Also, in experiment [20], the z-score was 0.517.
Turning to `O=C1[C@H]2[C@H]3[C@H](O)[C@H](O)CC(=NOC[C@@H](O)COCc4ccco4)[C@@H]3CC[C@H]2C(=O)N1c1cccc(Oc2ccccc2)c1`, the composite z-score in experiment [1] is -0.403; in experiment [6], 0.707; in experiment [7], -0.0986; with Torsin-1A (Homo sapiens) [8] it was 0.419; with Torsin-1A (Homo sapiens) [9] it was 0.94; in [10] it was 0.537. Further, in experiment [12], the composite z-score was -0.247. The z-score in experiment [2] was -0.578 (inactive); in experiment [3] it was 0.626 (inactive); in experiment [4], -1.02 (inactive); in experiment [5], -0.009 (inactive); in [11], -1.26 (inactive); in [13], 2.27 (inactive). Also, the z-score in experiment [14] was 0.802 (inactive); in [15], 1.39 (inactive); in [16] it was 0.157 (inactive); in experiment [17], -0.664; in experiment [18], 2.2 (inactive); in experiment [19], 1.32 (inactive). This compound also had a z-score in experiment [20] of 0.425.
Take `CCN(CC)CC(O)CN1CCCCc2nc(C)c(C)cc21` (stereo not given): the composite z-score is 0.0321 in [1]; 0.551 in experiment [6]; -0.183 in experiment [7]; 0.57 with Torsin-1A (Homo sapiens) [8]; 0.029 with Torsin-1A (Homo sapiens) [9]; 0.261 in [10]. In [12], this compound showed a composite z-score of -0.0544. In addition, the z-score in experiment [2] was -1.1 (inactive); in experiment [3] it was -1.67 (inactive); in [4] it was -0.161 (inactive); in [5], -0.71 (inactive); in experiment [11], 0.219 (inactive); in [13], -0.446 (inactive). The z-score in experiment [14] was -1.31 (inactive); in experiment [15], 0.273 (inactive); in experiment [16] it was -1.55 (inactive); in experiment [17], 1.43; in experiment [18], 0.776 (inactive); in experiment [19] it was -0.622 (inactive). Further, in [20], the z-score is 0.419.
